Where “and” joins values, the source holds several entries; their conditions need not be identical. Equal entries are not always repeated. Records with an inconclusive call do not appear. Some structures have more than one record in an assay (separate samples or runs), and their calls can disagree. Calls of active or inactive are those of the source. Unless noted, the call rests on the fitted dose curve; in most records, active means well fitted curve in the direction sought with a large enough effect in the repeat runs; inconclusive means weak or mixed curves; inactive means no such curve, though single readings can be large; an effect the other way counts as inactive or inconclusive.

Experiment [1] in a line: qHTS assay to identify small molecule agonists of the RXR signaling pathway - cell viability counter screen (AID 1159529). Further: nearly all actives have a fitted effect of over 50% in size. Further: potency means the concentration at half of the fitted maximal effect. Summed up: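 Counter screen: CellTiter-Glo luminescence. Cells: RXR-alpha-UAS-bla HEK 293T. Medium: 2% charcoal-stripped FBS. Treatment: 16 h, 37 C. Reagent incubation: 30 min, RT.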
For orientation: Quantitative high-throughput screening tests each substance at several concentrations.

A short description of experiment [2]: qHTS assay to identify small molecule antagonists of the retinoid acid receptor (RAR) signaling pathway - cell viability counter screen (AID 1159551). Further: nearly all actives have a fitted effect of over 35% in size. Summed up: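 Cytotoxicity counter screen in C3RL4 cells: 6 h compound exposure with 1 uM retinol (final), viability from cellular ATP by luminescence.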
The nature of experiment [3]: qHTS assay to identify small molecule antagonists of the retinoic acid receptor (RAR) signaling pathway (AID 1159552; further: nearly all actives have a fitted effect of over 50% in size; further: potency means the concentration at half of the fitted maximal effect). An outline of the steps:
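Antagonism of retinol-induced RARE reporter activity was measured in C3RL4 cells. Exposure to compounds and 1 uM final retinol lasted 6 hr at 37 C, with luminescence as endpoint.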

Experiment [4] can be described thus: qHTS assay to identify small molecule agonists of the retinoic acid receptor (RAR) signaling pathway (AID 1159553). Further: potency means the concentration at half of the fitted maximal effect. Particulars: C3RL4 RARE luciferase reporter, agonist, 6 h; activation: at 73.3 µM (top of the series) unless noted. An outline of the steps: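 Agonist activity was scored in C3RL4 cells bearing a retinoic acid response element luciferase construct. Cells were treated with compounds for 6 hr at 37 C, and luciferase signal was measured as luminescence.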

Experiment [5] in a line: qHTS assay to identify small molecule antagonists of the estrogen related receptor (ERR) signaling pathway (AID 1224819; further: nearly all actives have a fitted effect of over 50% in size; further: potency means the concentration at half of the fitted maximal effect). Summed up:
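Compounds dissolved in DMSO were pin-transferred onto ERR cells that had been plated 6 h earlier, and cells were then incubated 18 h at 37 C; signal was luciferase luminescence via One-Glo.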

The nature of experiment [6]: qHTS assay to identify small molecule agonists of the estrogen related receptor (ERR) signaling pathway (AID 1224820). Further: potency means the concentration at half of the fitted maximal effect. An outline of the steps: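 Cells: ERR line from NTP, 2,000/well. Pre-incubation 6 h, 37 C/5% CO2. Compound (DMSO) pin transfer, 18 h 37 C. One-Glo, 30 min RT, luminescence.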
Experiment [7] relates to estrogen-related receptor alpha (ERRalpha) with PGC-1alpha coactivator, human. Briefly: qHTS assay to identify small molecule antagonists of the estrogen related receptor signaling pathway with the pleiotropic PPARgamma coactivator (PGC) (AID 1224821; calls by dose curve; further: nearly all actives have a fitted effect of over 50% in size; further: potency means the concentration at half of the fitted maximal effect). Summed up: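 Luminescent read-out (One-Glo, 30 min at room temperature) following 18 h treatment of PGC/ERR cells at 37 C with compounds delivered in DMSO. Cells had settled 6 h at 37 C/5% CO2 before dosing.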

The nature of experiment [8]: qHTS assay to identify small molecule agonists of the estrogen related receptor signaling pathway with the pleiotropic PPARgamma coactivator (PGC) (AID 1224823). Summed up:
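Steps: plate PGC/ERR cells at 2,000 cells/well; incubate 6 h, 37 C/5% CO2; pin-transfer compounds (DMSO); incubate 18 h, 37 C; add One-Glo; 30 min RT; read luminescence.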

Experiment [9] in a line: qHTS assay to identify small molecule antagonists of the estrogen related receptor (ERR) signaling pathway - cell viability counter screen (AID 1224818).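 Further: viability measured after 17.5 h of compound exposure.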 An outline of the steps:
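Cells carrying the ERR pathway reporter were seeded and incubated for 6 hours before compound addition. After a 17.5-hour exposure at 37 C, live-cell protease activity was measured by CellTiter-Fluor fluorescence following 30 minutes of incubation.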

A short description of experiment [10]: qHTS assay to identify small molecule antagonists of the estrogen related receptor signaling pathway with the pleiotropic PPARgamma coactivator (PGC) cell viability counter screen (AID 1224822). Summed up: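 Seed PGC/ERR cells (2,000/well); incubate 6 h at 37 C/5% CO2; pin-transfer compounds in DMSO; incubate 17.5 h at 37 C; add CellTiter-Fluor; after 30 min read fluorescence.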

For the molecule `CCN(CC)C(=O)SCc1ccc(Cl)cc1`, the Potency result in experiment [1], in experiment [2] and in experiment [3] was “inactive” throughout.
Turning to `Nc1cccnc1`, the Potency entry in experiment [1], in experiment [2], in experiment [3] and in experiment [4] was “inactive” each time.
In the case of `O=C(Nc1ccc(Br)cc1)c1cc(Br)cc(Br)c1O`, in experiment [1], the Potency is 24.5 µM (active). The Potency result in experiment [2], in experiment [3] and in [4] was “inactive” throughout.
With `C=CC(=O)OCCO`, the Potency entry in [1] and in [2] was “inactive” in each case.
As to `Cc1c(COC(=O)[C@@H]2[C@H](/C=C(\Cl)C(F)(F)F)C2(C)C)cccc1-c1ccccc1`, the Potency result in experiment [1], in experiment [2], in experiment [3] and in experiment [4] was “inactive” in each case.
For `Oc1cc(Cl)c(Cl)cc1Cl`, the Potency entry in experiment [1] and in experiment [2] was “inactive” throughout.
With `c1ccc(NNc2ccccc2)cc1`, the Potency result in experiment [1], in [2] and in [3] was “inactive” in each case.
For `C#C[C@]1(O)CC[C@H]2[C@@H]3CCC4=CC(=O)CC[C@]4(C)[C@H]3CC[C@@]21C`, the Potency result in experiment [1], in experiment [2], in [3] and in experiment [4] was “inactive” in each case.
Turning to `Clc1nc(Cl)nc(Cl)n1`, the Potency entry in experiment [1] and in experiment [2] was “inactive” in each case.
Turning to `COc1ccc(C=O)cc1`, the Potency entry in [1] and in experiment [2] was “inactive” each time.
Consider `NC(=S)Nc1ccccc1`, for which the Potency in [1] is 25 µM (active) and inactive. The Potency entry in [2], in experiment [3] and in [4] was “inactive” each time.
As to `Nc1ccc(-c2ccccc2)cc1`, the Potency entry in [1] and in [2] was “inactive” each time. In addition, the Potency in experiment [3] was 62.8 µM (active) and inactive; in experiment [4] it was 35.3 µM (active) and 9.69 µM (active).
Regarding `C=CCc1ccc(OC)cc1`, the Potency entry in [1] and in experiment [2] was “inactive” each time.
On to `CNC(=O)Oc1cccc2c1OC(C)(C)O2`, for which the Potency entry in experiment [1] and in [2] was “inactive” each time.
In the case of `COP(=S)(OC)Oc1ccc([N+](=O)[O-])cc1`, the Potency result in [1], in experiment [2], in [3] and in experiment [4] was “inactive” throughout.
Take `C=CCN(CC=C)C(=O)C(Cl)Cl`: the Potency entry in [1] and in experiment [2] was “inactive” throughout.
With `Cc1cccc(N)c1N`, the Potency entry in [1], in experiment [2] and in [3] was “inactive” in each case. Moreover, the Potency in experiment [4] was 1.05 µM (active) and 2.43 µM (active).
In the case of `CCCCCCCCC(=O)NCc1ccc(O)c(OC)c1`, the Potency entry in [1], in experiment [2] and in experiment [3] was “inactive” in each case.
`CCCCN(CCCC)N=O`: the Potency result in experiment [1] and in experiment [2] was “inactive” in each case.
For `CCCCNC(=O)n1c(NC(=O)OC)nc2ccccc21`, the Potency entry in [1], in experiment [2] and in experiment [3] was “inactive” in each case. Besides, in [4], the Potency is 13.6 µM (active).
For the molecule `Nc1ccc(Cl)c(Cl)c1`, the Potency result in [1] and in experiment [2] was “inactive” throughout.
As for `Cc1ccc(N)c(N)c1`, the Potency entry in experiment [1], in experiment [2] and in experiment [3] was “inactive” throughout. Further, the Potency in experiment [4] was 1.54 µM (active) and 1.22 µM (active).
As to `Nn1cnnc1`, the Potency result in [1], in experiment [2], in experiment [3] and in [4] was “inactive” in each case.
Take `COC(=O)c1sccc1S(=O)(=O)NC(=O)Nc1nc(C)nc(OC)n1`: the Potency entry in experiment [1], in experiment [2], in [3] and in experiment [4] was “inactive” throughout.
Turning to `CC(C)(c1cc(Cl)c(O)c(Cl)c1)c1cc(Cl)c(O)c(Cl)c1`, in [2], the Potency entry is “inactive”.
`NNC(=S)NN`: the Potency result in [2] is “inactive”.
`S=C1NCCN1`: the Potency result in [1], in experiment [2], in experiment [3] and in [4] was “inactive” in each case.
Regarding `CCC(=O)O[C@H]1CC[C@H]2[C@@H]3CCC4=CC(=O)CC[C@]4(C)[C@H]3CC[C@]12C`, the Potency was 49 µM (active) in experiment [1]; 48.6 µM (active) and inactive in experiment [3]. Further, the Potency result in experiment [2] and in experiment [4] was “inactive” throughout.
On to `N#Cc1cc(Br)c(O)c(Br)c1`, for which, in experiment [1], the Potency is 11 µM (active) and 13.3 µM (active). Moreover, the Potency result in experiment [2], in [3] and in [4] was “inactive” in each case.
For `N#CCCCl`, the Potency entry in [1], in [2], in [3] and in [4] was “inactive” in each case.
`C=C(C)[C@H]1Cc2c(ccc3c2O[C@@H]2COc4cc(OC)c(OC)cc4[C@@H]2C3=O)O1`: the Potency result in [1], in experiment [4] and in [6] was “inactive” each time. Besides, the Potency in [5] was 0.081 µM (active); in [7], 0.0361 µM (active). Besides, the outcome in experiment [8] was inactive.
In the case of `COP(=O)(OC)OC`, the Potency entry in [2] is “inactive”.
Consider `Nc1ccncc1`, for which the Potency entry in [1], in [2] and in [10] was “inactive” throughout. Also, in experiment [9], the result was inactive.
Take `NCc1cccnc1`: the Potency entry in [1], in [2], in experiment [3] and in experiment [4] was “inactive” each time.
Take `O=c1oc2ccccc2c(O)c1C(CC(O)c1ccc(-c2ccc(Br)cc2)cc1)c1ccccc1` (centres undefined): the Potency entry in [2] is “inactive”.
Same read-out and setting: for `CCC(C)(c1ccc(O)cc1)c1ccc(O)cc1` the value was “inactive”.
Regarding `Nc1ccc(Cl)cc1N`, the Potency entry in [1], in experiment [2], in experiment [3], in experiment [5], in experiment [7] and in experiment [10] was “inactive” each time. Also, the Potency in [4] is 1.6 µM (active) and 545 nM (active); in experiment [6], 5.88 µM (active). Also, in experiment [9], the call was inactive.
`CCC(C)(C)c1ccc(O)cc1`: in [2], the Potency entry is “inactive”.
On the same count and under the same terms, for `CC(C)(C)c1ccccc1O` the value was “inactive”.
On to `N[C@@H](Cc1ccc(N(CCCl)CCCl)cc1)C(=O)O`, for which the Potency result in experiment [1], in experiment [2] and in experiment [4] was “inactive” throughout.
For `O=C(O)CC[N+](=O)[O-]`, the Potency entry in [1], in experiment [2], in [3], in experiment [4] and in [10] was “inactive” in each case. For the same molecule, the result in experiment [9] was inactive.
For `CN(C)C(=O)Nc1ccc(Cl)cc1`, in experiment [2], the Potency result is “inactive”.
In the case of `CN(C)c1ccc(C(=O)c2ccc(N(C)C)cc2)cc1`, the Potency result in experiment [1], in [2] and in experiment [3] was “inactive” in each case. Also, in experiment [4], the Potency is 1.21 µM (active) and 1.22 µM (active).
`CCCCC(CC)COC(=O)c1ccc(C(=O)OCC(CC)CCCC)c(C(=O)OCC(CC)CCCC)c1` (centres undefined): the Potency result in experiment [1], in experiment [2], in experiment [3] and in experiment [4] was “inactive” each time.
As to `CCCCC(CC)COC(=O)Cl` (centres undefined), the Potency entry in experiment [1], in experiment [2], in [3] and in [4] was “inactive” each time.
In the case of `CCOC(=S)S`, the Potency in experiment [1] was 23.3 µM (active). In addition, the Potency entry in experiment [3] was “inactive”.
As to `O=C1C=CC(=O)C=C1`, the Potency result in [1], in experiment [2] and in experiment [10] was “inactive” in each case. Besides, the result in experiment [9] was inactive.
Take `CCC(C)c1ccc(O)cc1` (centres undefined): the Potency entry in experiment [2] is “inactive”.
For the molecule `CC(C)C(=O)OCC(C)(C)C(OC(=O)C(C)C)C(C)C` (centres undefined), the Potency result in experiment [1], in experiment [2], in experiment [3] and in experiment [4] was “inactive” throughout.

Values taken from PubChem BioAssay (Tox21).
